PubChem BioAssay (NCI)
This is part of a sample that, as a whole, favours compounds with a hit. Of some 83,000 tested, about 20% had one in any assay.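 Each cell line was grown in a 96-well plate and treated with one concentration of compound for 48 hours. Values below 10 were considered active.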 Values without a mark were called inactive. Calls of active or inactive are those of the source.

How the values were obtained:
Test in all cases: NCI-60 one-dose screen, 48 h (100 = growth as untreated, 0 = no growth, -100 = all killed)
EKVX NSCLC = settings: 10 µM unless noted
SN12C renal = settings: 10 µM unless noted
TK-10 renal = settings: 10 µM unless noted
ACHN renal = settings: 10 µM unless noted
CAKI-1 renal = settings: 10 µM unless noted
A498 renal = settings: 10 µM unless noted
CCRF-CEM leukemia = settings: 10 µM unless noted
MOLT-4 leukemia = settings: 10 µM unless noted
SR leukemia = settings: 10 µM unless noted
RPMI-8226 leukemia = settings: 10 µM unless noted
OVCAR-8 ovarian = settings: 10 µM unless noted
OVCAR-5 ovarian = settings: 10 µM unless noted
OVCAR-4 ovarian = settings: 10 µM unless noted
SK-OV-3 ovarian = settings: 10 µM unless noted
IGROV1 ovarian = settings: 10 µM unless noted
OVCAR-3 ovarian = settings: 10 µM unless noted
HS 578T breast = settings: 10 µM
NCI/ADR-RES ovarian = settings: 10 µM unless noted
UO-31 renal = settings: 10 µM unless noted

SMILES | growth (EKVX NSCLC) | growth (SN12C renal) | growth (TK-10 renal) | growth (ACHN renal) | growth (CAKI-1 renal) | growth (A498 renal) | growth (CCRF-CEM leukemia) | growth (MOLT-4 leukemia) | growth (SR leukemia) | growth (RPMI-8226 leukemia) | growth (OVCAR-8 ovarian) | growth (OVCAR-5 ovarian) | growth (OVCAR-4 ovarian) | growth (SK-OV-3 ovarian) | growth (IGROV1 ovarian) | growth (OVCAR-3 ovarian) | growth (HS 578T breast) | growth (NCI/ADR-RES ovarian) | growth (UO-31 renal)
O=C1CSC(c2c(F)cccc2Cl)N1NC(=O)C(O)(c1ccccc1)c1ccccc1 (stereo not given) | 95.2% | 93.8% | 113% | 99.9% | 93.3% | 102% | 97% | 74% | 95.5% | 94% | 98.3% | 103% | 97.4% | 101% | 72% | 100% | 90.1% | 95.4% | –
CCN(CC)CCNC(=O)c1c(C)[nH]c(/C=C2\C(=O)Nc3ccc(F)cc32)c1C | 17.8% | 26% | 27.1% | -12.8% (active) | – | 47.4% | 7.54% (active) | – | -9.44% (active) | -10.3% (active) | 1.47% (active) | 35% | 23.9% | 26.9% | 24.6% | 67.9% | – | 18.4% | 7.88% (active)
O=C(c1ccc(/C=C/c2n[nH]c3ccccc23)cc1)N1CCNCC1 | 71% | 22.5% | 53% | 36.5% | – | 37.9% | 53.2% | 19.9% | 5.24% (active) | 48.9% | 58.8% | 14.4% | 54.8% | 48.5% | 33.5% | 66.8% | – | 82.1% | -7.82% (active)
COc1cc(OC)c(C(=O)/C=C/c2cc3c(cc2OCc2ccccc2)OC(C)(C)CC3)cc1CC=C(C)C | 61.1% | 47.6% | 81.7% | 68.2% | – | 98.9% | – | -0.0389% (active) | 11.6% | – | 1.96% (active) | 64.7% | 44.7% | 78.6% | 66.5% | 19.2% | 69.6% | 51.9% | 51.4%
O=C1C=CC2(NN=C(c3ccccc3)N2c2cccc(Cl)c2)C(Cl)=C1 (stereo not given) | 67.5% | 84.4% | 100% | 63.7% | – | 83.4% | 41.6% | 39.2% | 67.3% | 58.6% | 76% | 92.3% | 70.5% | 70.7% | 87.1% | 84.9% | – | 89.7% | 51.5%
O=C(Nc1ccc(C(=O)Nc2ccc(C3=NCCCN3)cc2)cc1)Nc1ccc(C2=NCCCN2)cc1 | 61.4% | 91.6% | 96.7% | 86% | – | 119% | 70.9% | 81.5% | 44.5% | – | 57.4% | 93.2% | 65.5% | 97.8% | 99.7% | 103% | 91.3% | 86.5% | 82.6%
CCCCN1C(=O)c2cccc3c(-c4ccc5c(c4)ncn5C4CCCCC4)ccc(c23)C1=O | 99.8% | 105% | 102% | 107% | – | 118% | 113% | 94.7% | 91.1% | 108% | 89.9% | 98.3% | 97.6% | 92.3% | 108% | 101% | – | 92.5% | 82.1%
CO[C@H]1C[C@@H]2CC[C@@H](C)[C@@](O)(O2)C(=O)C(=O)N2CCCC[C@H]2C(=O)O[C@H]([C@H](C)C[C@@H]2CC[C@@H](OP(C)(C)=O)[C@H](OC)C2)CC(=O)[C@H](C)/C=C(\C)[C@@H](O)[C@@H](OC)C(=O)[C@H](C)C[C@H](C)\C=C/C=C/C=C/1C | 49.8% | 53.9% | 46% | 54.4% | – | 2.06% (active) | 37.2% | 28.8% | 13.1% | 34.8% | 34.3% | 60.7% | 28.6% | 12.2% | 24.4% | 59.7% | – | 51.4% | 27.3%
CN1CCN(c2nc(C3=C(c4c[nH]c5ccccc45)C(=O)NC3=O)c3ccccc3n2)CC1 | 82.6% | 92.3% | 47.3% | 70.2% | – | 75.1% | 100% | 74.7% | 68.7% | 97.8% | 66.9% | 25.1% | 71.9% | 87.1% | 75.4% | 110% | – | 85.1% | 64%
CC(C)(C)c1cnc(CSc2cnc(NC(=O)C3CCNCC3)s2)o1 | 22.7% | 11.8% | 5.16% (active) | 9.41% (active) | – | -31.7% (active) | 7.55% (active) | 0.905% (active) | 0.401% (active) | -8.04% (active) | 5.71% (active) | 14.9% | 9.94% (active) | 6.31% (active) | 9.86% (active) | 20.2% | – | 53% | -4.7% (active)
COCC(=O)NC/C=C/c1ccc2ncnc(Nc3ccc(Oc4ccc(C)nc4)c(C)c3)c2c1 | 38.9% | 34.9% | 5.8% (active) | 16.1% | – | 24.6% | 79.2% | 29.3% | 22.5% | 50.6% | 38.5% | 21.6% | 40.1% | -18.6% (active) | -8.37% (active) | 63.3% | – | 57.1% | 16.8%
CN(C[C@@H]1COCCO1)S(=O)(=O)Nc1ccc2ccc3ncc(-c4cnn(C)c4)cc3c(=O)c2c1 | 52.9% | 38.9% | 37.2% | 22.2% | – | -19% (active) | 34.9% | 21.1% | 13.1% | 38.5% | 31.3% | 55.2% | 38.2% | 1.71% (active) | 11.5% | 55.4% | – | 52.1% | 8.44% (active)
C=C1C(=O)O[C@H]2[C@H]1CC/C(CNC(=O)c1cc3cc(OC)ccc3[nH]1)=C\CC[C@@]1(C)O[C@@H]21 | -55.9% (active) | -38.5% (active) | -83% (active) | -76.2% (active) | – | – | -19.3% (active) | -31% (active) | -0.374% (active) | -38.4% (active) | -16.4% (active) | -20.4% (active) | -3.23% (active) | 59.3% | -19.8% (active) | -90.7% (active) | -1.38% (active) | 54.3% | -75.8% (active)
